# Experimental data as given in PubChem BioAssay (EPA / NIEHS).
# Several values for one entry are separate records, joined by “and”; a condition that tells them apart may be missing. Equal entries are not always repeated. Some structures have more than one record in an assay (separate samples or runs), and their calls can disagree. Activity calls are given as the source filed them. How the source made its calls: active means hit-call score of the fitted dose curve at least 0.9, where 1 is the maximum; inactive means score below 0.9.
# Columns and labels:
# [1] = ATG_GRE_CIS: Attagene CIS-FACTORIAL HepG2 Assay for human Glucocorticoid Response Elements (GRE) (AID 2282947); conditions: HepG2 GRE cis-reporter, Attagene multiplex mRNA; actives raise or lower the signal
# Outline: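 Fluorescence intensity of reporter-specific cDNA fragments, separated by capillary electrophoresis, provides the signal. Constructs carry cis-regulating promoters in transiently transfected HepG2 liver cells; 24 h incubation; fitting is bidirectional against DMSO.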
# [2] = ATG_ISRE_CIS: Attagene CIS-FACTORIAL HepG2 Assay for human Interferon Regulatory Factor 1 (IRF1) binding to an Interferon-Stimulated Response Element (ISRE) (AID 2282948); conditions: HepG2 ISRE cis-reporter (Attagene), mRNA transcription readout; actives raise or lower the signal
# Outline: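 Endogenous transcription factor activity read as reporter transcript abundance via RT-PCR and capillary electrophoresis. HepG2 cells transiently transfected, 24 h chemical exposure. Gain or loss fitted against DMSO baseline.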
# [3] = ATG_M_32_CIS: Attagene CIS-FACTORIAL HepG2 Assay for M32 Transcription Factor (Internal Marker) (AID 2282949); conditions: HepG2 Attagene cis-factorial M32 reporter, mRNA; actives raise or lower the signal;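 further: background control marker of the multiplexed CIS panel rather than a real target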
# Outline: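 HepG2 human liver cells transiently transfected with cis-promoter-driven multiple reporter transcription units, dosed 24 h. Reporter mRNA quantified by RT-PCR, FAM-labelled primer extension, HpaI digest and capillary electrophoresis; bidirectional fit versus DMSO baseline.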
# [4] = ATG_M_06_CIS: Attagene CIS-FACTORIAL HepG2 Assay for M06 Transcription Factor (Internal Marker) (AID 2282950); conditions: HepG2 Attagene CIS-FACTORIAL M06 internal marker reporter; actives raise or lower the signal
# Outline: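 HepG2 liver cells, 24 h exposure. Reporter transcripts from transfected cis-element constructs quantified by RT-PCR/capillary electrophoresis fluorescence. Bidirectional curve fit against DMSO.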
# [5] = biological target: Hypoxia-inducible factor 1-alpha (Homo sapiens) (UniProt Q16665); test: ATG_HIF1a_CIS: Attagene CIS-FACTORIAL HepG2 Assay for human Hypoxia Inducible Factor 1 (HIF1A) (AID 2282951); conditions: HepG2 Attagene cis-factorial HIF1a reporter transcription; actives raise or lower the signal
# Sequence of Hypoxia-inducible factor 1-alpha (Homo sapiens) (Q16665 whole entry, looked up): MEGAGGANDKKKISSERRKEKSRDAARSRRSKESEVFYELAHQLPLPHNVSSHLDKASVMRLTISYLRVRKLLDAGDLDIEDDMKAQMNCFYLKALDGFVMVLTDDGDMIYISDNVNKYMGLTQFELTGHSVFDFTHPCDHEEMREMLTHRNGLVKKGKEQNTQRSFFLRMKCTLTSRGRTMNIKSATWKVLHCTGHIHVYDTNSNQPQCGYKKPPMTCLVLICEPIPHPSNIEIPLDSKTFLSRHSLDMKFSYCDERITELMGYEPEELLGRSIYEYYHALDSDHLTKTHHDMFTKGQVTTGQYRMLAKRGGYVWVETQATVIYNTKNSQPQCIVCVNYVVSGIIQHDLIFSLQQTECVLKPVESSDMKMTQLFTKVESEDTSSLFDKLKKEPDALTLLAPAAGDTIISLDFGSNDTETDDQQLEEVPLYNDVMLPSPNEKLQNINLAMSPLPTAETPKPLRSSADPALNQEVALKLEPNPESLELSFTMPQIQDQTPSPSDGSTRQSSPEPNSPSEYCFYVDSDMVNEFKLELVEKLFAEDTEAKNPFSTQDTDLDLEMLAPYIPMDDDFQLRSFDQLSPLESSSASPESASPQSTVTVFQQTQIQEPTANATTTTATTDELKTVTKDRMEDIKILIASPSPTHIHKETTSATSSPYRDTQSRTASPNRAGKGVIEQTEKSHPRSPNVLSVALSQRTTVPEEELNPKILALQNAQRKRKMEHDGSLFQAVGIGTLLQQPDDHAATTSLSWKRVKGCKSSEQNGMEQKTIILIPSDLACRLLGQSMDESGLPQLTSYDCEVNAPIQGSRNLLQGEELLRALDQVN
# Outline: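 Endogenous-TF cis reporter readout, human HepG2 cells, 24 h incubation; mRNA detected via RT-PCR and capillary electrophoresis fluorescence; DMSO-normalised bidirectional fitting.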
# [6] = biological target: Hepatocyte nuclear factor 6 (Homo sapiens) (UniProt Q9UBC0); test: ATG_HNF6_CIS: Attagene CIS-FACTORIAL HepG2 Assay for human Hepatocyte Nuclear Factor 6 (HNF6) (AID 2282952); conditions: HepG2 Attagene cis-factorial HNF6 reporter transcription; actives raise or lower the signal
# Sequence of Hepatocyte nuclear factor 6 (Homo sapiens) (Q9UBC0 whole entry, looked up, the tested form may be a part): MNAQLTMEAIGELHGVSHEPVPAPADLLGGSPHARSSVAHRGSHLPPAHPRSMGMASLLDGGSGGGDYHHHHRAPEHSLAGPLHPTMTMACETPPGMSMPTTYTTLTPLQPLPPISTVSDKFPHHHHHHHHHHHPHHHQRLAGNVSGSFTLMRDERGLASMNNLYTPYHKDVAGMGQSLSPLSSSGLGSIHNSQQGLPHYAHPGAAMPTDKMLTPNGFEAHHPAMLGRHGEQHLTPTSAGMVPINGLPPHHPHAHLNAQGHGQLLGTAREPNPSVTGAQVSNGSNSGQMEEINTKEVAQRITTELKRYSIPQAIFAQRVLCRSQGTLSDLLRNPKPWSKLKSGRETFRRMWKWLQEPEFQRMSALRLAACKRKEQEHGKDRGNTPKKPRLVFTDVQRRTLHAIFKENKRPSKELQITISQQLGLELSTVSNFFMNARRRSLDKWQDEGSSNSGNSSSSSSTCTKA
# Outline: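 Using cis-element reporters in HepG2 liver cells, the assay tracks endogenous factor-driven transcription 24 h post-dosing. Signal comes from 6-FAM-labelled, HpaI-digested RT-PCR fragments, with gain or loss scored against DMSO.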
# [7] = biological target: Heat shock factor protein 1 (Homo sapiens) (UniProt Q00613); test: ATG_HSE_CIS: Attagene CIS-FACTORIAL HepG2 Assay for human Heat Shock Transcription Factor 1 (HSE) (AID 2282953); conditions: HepG2 HSE cis-reporter, Attagene RNA transcription; actives raise or lower the signal
# Sequence of Heat shock factor protein 1 (Homo sapiens) (Q00613 whole entry, looked up, the tested form may be a part): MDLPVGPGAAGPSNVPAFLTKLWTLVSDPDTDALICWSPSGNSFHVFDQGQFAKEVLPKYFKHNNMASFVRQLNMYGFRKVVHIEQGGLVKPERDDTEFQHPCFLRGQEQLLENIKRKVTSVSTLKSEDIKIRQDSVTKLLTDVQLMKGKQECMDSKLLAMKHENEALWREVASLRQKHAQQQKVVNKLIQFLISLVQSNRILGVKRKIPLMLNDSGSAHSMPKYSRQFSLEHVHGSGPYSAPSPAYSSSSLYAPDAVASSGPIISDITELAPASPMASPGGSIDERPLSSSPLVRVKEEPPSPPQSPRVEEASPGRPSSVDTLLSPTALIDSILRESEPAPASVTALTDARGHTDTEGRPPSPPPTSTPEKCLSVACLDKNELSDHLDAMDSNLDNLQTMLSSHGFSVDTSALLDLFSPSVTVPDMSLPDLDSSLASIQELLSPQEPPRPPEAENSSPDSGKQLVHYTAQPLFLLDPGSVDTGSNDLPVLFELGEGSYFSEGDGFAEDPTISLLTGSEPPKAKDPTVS
# Outline: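 Endogenous transcription factor activity captured via cis-promoter reporter units transfected into HepG2; treatment lasted 24 h. Fluorescence intensity of reporter fragments analysed with bidirectional curve fitting, DMSO baseline.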
# [8] = ATG_MRE_CIS: Attagene CIS-FACTORIAL HepG2 Assay for human Metal Responsive Element (MRE) (AID 2282954); conditions: HepG2 MRE cis-reporter transcription, Attagene multiplex; actives raise or lower the signal
# Outline: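 Measured here is mRNA induction from an MRE cis-element reporter in HepG2 after 24 h, quantified by fluorescence of labelled RT-PCR products on capillary electrophoresis; gain- and loss-of-signal fits use DMSO as baseline.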
# [9] = biological target: Paired box protein Pax-6 (Homo sapiens) (UniProt P26367); test: ATG_Pax6_CIS: Attagene CIS-FACTORIAL HepG2 Assay for human Paired Box 6 (PAX6) (AID 2282956); conditions: HepG2 CIS-FACTORIAL PAX6 reporter transcription, RNA readout; actives raise or lower the signal
# Sequence of Paired box protein Pax-6 (Homo sapiens) (P26367 whole entry, looked up): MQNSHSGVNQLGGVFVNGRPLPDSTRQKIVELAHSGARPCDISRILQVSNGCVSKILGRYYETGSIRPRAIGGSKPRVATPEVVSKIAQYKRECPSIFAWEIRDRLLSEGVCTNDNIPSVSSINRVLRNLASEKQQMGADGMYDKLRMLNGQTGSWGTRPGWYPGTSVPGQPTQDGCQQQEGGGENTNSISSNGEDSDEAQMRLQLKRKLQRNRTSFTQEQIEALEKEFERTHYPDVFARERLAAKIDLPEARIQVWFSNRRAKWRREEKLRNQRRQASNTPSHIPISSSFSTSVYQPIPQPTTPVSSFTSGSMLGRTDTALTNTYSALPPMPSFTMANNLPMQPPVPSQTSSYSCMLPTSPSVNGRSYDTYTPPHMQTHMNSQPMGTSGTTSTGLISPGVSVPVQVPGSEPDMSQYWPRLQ
# Outline: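 Read-out is reporter transcript level, measured by RT-PCR with fluorescent primer extension and capillary electrophoresis after 24 h dosing of transfected HepG2 cells. Activity in either direction fitted relative to DMSO control.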
# [10] = ATG_PXRE_CIS: Attagene CIS-FACTORIAL HepG2 Assay for human Pregnane X Receptor Element (PXRE) (AID 2282957); conditions: HepG2 Attagene CIS-FACTORIAL PXRE reporter, mRNA; actives raise or lower the signal
# Outline: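 Using HepG2 transfected with multiple reporter transcription units, endogenous factor-driven transcription was scored as reporter mRNA after 24 h exposure.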
# [11] = ATG_PPRE_CIS: Attagene CIS-FACTORIAL HepG2 Assay for human Peroxisome Proliferator-activated Response Element (PPRE) (AID 2282958); conditions: HepG2 PPRE cis-element reporter, Attagene transcription factor profiling; actives raise or lower the signal
# Outline: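 After human HepG2 hepatoma cells were transiently transfected with cis-promoter reporter constructs, they were exposed to test chemicals for 24 hours. Reporter RNA was then reverse-transcribed, PCR-amplified, FAM-labeled, HpaI-digested and quantified by capillary electrophoresis.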
# [12] = ATG_Sox_CIS: Attagene CIS-FACTORIAL HepG2 Assay for human SRY-box transcription factor (SOX) (AID 2282960); conditions: HepG2 Attagene cis-factorial SOX reporter, mRNA; actives raise or lower the signal
# Outline: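 Using transiently transfected HepG2 cells, reporter transcription driven by cis elements was assessed 24 h after dosing. Signal was fluorescence of capillary-separated RT-PCR products, with DMSO defining baseline activity.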
# [13] = biological target: Transcription factor Sp1 (Homo sapiens) (UniProt P08047); test: ATG_Sp1_CIS: Attagene CIS-FACTORIAL HepG2 Assay for human Specificity Protein 1 (Sp1) (AID 2282961); conditions: HepG2 Sp1 cis-reporter transcription, actives raise or lower the signal
# Sequence of Transcription factor Sp1 (Homo sapiens) (P08047 whole entry, looked up): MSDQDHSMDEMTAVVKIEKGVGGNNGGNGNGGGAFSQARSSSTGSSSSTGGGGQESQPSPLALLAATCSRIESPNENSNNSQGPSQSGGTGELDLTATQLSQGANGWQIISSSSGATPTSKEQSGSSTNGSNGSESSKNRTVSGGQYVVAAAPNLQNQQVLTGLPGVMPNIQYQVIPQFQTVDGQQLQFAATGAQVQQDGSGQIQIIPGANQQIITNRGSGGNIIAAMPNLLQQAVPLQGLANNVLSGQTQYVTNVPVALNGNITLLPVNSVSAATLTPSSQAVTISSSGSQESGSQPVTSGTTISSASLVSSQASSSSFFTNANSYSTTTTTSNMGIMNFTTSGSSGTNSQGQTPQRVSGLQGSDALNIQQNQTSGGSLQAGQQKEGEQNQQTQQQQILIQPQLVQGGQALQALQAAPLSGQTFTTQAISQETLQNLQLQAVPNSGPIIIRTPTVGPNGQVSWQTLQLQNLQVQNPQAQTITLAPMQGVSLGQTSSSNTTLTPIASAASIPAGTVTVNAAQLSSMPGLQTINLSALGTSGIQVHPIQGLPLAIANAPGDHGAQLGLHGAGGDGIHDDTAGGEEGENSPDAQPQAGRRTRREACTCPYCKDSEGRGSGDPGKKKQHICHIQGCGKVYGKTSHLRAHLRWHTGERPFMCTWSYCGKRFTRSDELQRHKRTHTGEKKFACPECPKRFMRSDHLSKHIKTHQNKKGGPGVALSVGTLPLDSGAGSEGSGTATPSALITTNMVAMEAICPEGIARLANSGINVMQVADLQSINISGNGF
# Outline: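 After transient transfection of HepG2 cells with cis-promoter reporter units and 24 h chemical treatment, reporter transcripts were quantified by RT-PCR and capillary electrophoresis fluorescence. Gain- and loss-of-signal fitted against DMSO.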
# [14] = biological target: Signal transducer and activator of transcription 3 (Homo sapiens) (UniProt P40763); test: ATG_STAT3_CIS: Attagene CIS-FACTORIAL HepG2 Assay for human Signal Transducer and Activator of Transcription 3 (STAT3) (AID 2282963); conditions: HepG2, Attagene cis-factorial STAT3 reporter transcription; actives raise or lower the signal
# Sequence of Signal transducer and activator of transcription 3 (Homo sapiens) (P40763 whole entry, looked up, the tested form may be a part): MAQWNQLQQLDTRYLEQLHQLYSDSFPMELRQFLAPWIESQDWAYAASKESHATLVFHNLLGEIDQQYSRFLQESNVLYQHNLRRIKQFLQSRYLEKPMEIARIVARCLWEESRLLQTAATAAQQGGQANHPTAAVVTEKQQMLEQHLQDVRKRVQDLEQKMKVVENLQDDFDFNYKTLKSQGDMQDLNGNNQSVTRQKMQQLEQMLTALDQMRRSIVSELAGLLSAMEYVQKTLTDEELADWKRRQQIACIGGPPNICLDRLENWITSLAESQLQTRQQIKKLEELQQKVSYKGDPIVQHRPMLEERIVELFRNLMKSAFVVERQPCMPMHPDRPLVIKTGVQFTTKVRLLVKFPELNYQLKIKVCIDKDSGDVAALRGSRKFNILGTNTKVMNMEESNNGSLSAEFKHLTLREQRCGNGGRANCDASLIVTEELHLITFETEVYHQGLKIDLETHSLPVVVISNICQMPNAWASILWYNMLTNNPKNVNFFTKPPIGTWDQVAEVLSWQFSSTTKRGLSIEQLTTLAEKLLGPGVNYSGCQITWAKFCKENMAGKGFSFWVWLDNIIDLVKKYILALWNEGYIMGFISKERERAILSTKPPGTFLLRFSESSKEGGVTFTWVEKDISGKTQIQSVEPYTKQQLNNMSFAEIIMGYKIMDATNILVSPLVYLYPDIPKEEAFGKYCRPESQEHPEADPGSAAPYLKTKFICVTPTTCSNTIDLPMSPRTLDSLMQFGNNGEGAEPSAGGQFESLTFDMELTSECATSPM
# Outline: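 Fluorescence intensity of 6-FAM-labelled reporter fragments, separated by capillary electrophoresis after RT-PCR, gave the signal. Cells were HepG2 transfected with cis-element reporter units and treated 24 h; fitting was bidirectional relative to DMSO.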
# [15] = ATG_TA_CIS: Attagene CIS-FACTORIAL HepG2 Assay for human TA Basal Promoter (AID 2282964); conditions: HepG2 Attagene CIS-factorial TA basal promoter reporter; actives raise or lower the signal
# Outline: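 Fluorescence from labelled RT-PCR reporter fragments, separated by capillary electrophoresis, gives the signal. Cells: HepG2 transiently carrying multiple reporter units, 24 h chemical dosing. Gain or loss relative to DMSO.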
# [16] = ATG_TCF_b_cat_CIS: Attagene CIS-FACTORIAL HepG2 Assay for human T-Cell-Factor with beta-catenin (TCF/b-cat) (AID 2282965); conditions: HepG2 TCF/beta-catenin cis-reporter transcription, actives raise or lower the signal
# Outline: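 HepG2, transient MRTU transfection, cis-element-driven reporters (endogenous TFs). 24 h compound exposure. Readout: reporter mRNA by RT-PCR + 6-FAM primer extension, HpaI digest, capillary electrophoresis. Gain/loss fit vs DMSO baseline.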
# [17] = biological target: Bile acid receptor (Homo sapiens) (UniProt Q96RI1); test: ATG_IR1_CIS: Attagene CIS-FACTORIAL HepG2 Assay for human Nuclear Receptor Subfamily 1 Group H Member 4 (NR1H4), IR1 submotif (AID 2282946); conditions: IR1 reporter transcription, actives raise or lower the signal
# Sequence of Bile acid receptor (Homo sapiens) (Q96RI1 whole entry, looked up): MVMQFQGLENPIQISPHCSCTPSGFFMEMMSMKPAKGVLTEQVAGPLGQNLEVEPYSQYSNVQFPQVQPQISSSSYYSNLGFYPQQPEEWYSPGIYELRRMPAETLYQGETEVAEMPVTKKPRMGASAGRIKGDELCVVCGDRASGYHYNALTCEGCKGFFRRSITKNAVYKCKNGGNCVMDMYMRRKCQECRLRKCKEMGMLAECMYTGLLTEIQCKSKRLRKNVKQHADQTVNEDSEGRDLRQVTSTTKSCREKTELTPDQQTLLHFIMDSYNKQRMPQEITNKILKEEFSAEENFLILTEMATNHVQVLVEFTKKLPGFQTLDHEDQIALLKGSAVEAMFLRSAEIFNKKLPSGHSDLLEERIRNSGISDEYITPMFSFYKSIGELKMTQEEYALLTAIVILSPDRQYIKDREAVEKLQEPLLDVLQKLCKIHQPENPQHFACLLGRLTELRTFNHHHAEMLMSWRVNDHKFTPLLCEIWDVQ
# Outline: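 Fluorescence of capillary-separated, HpaI-digested RT-PCR reporter products gave IR1-element mRNA induction in HepG2 cells 24 h after dosing. Endogenous transcription factors drove the cis-regulated reporters; activity was fitted bidirectionally against DMSO.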
# [18] = ATG_RORE_CIS: Attagene CIS-FACTORIAL HepG2 Assay for human RAR-related Orphan Receptor Element (RORE) (AID 2282959); conditions: HepG2 Attagene cis-factorial RORE reporter, mRNA; actives raise or lower the signal
# Outline: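 Measured here: transcript induction of a cis-regulated reporter in HepG2 cells transiently transfected via FuGene 6. After 24 h, RNA was processed by RT-PCR and fluorescent capillary electrophoresis; DMSO defined baseline activity.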
# [19] = ATG_SREBP_CIS: Attagene CIS-FACTORIAL HepG2 Assay for human Sterol Regulatory Element Binding (SREBP) (AID 2282962); conditions: HepG2 Attagene cis-factorial SREBP reporter, mRNA; actives raise or lower the signal
# Outline: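 Endogenous SREBP activity read as cis-element-driven reporter transcript in transiently transfected HepG2, 24 h post-dosing; quantified via RT-PCR plus capillary electrophoresis of fluorescent fragments. Gain or loss of signal fitted relative to DMSO baseline.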
smiles,measurement,setting,value
Oc1ccc(C(c2ccc(O)cc2)(C(F)(F)F)C(F)(F)F)cc1,outcome,[1],inactive
same,AC50,[2],20.1 µM (active) and 11.1 µM (active)
same,outcome,[2],inactive
same,outcome,[3],inactive
same,outcome,[4],inactive
same,outcome,[5],inactive
same,outcome,[6],inactive
same,AC50,[7],16.3 µM (active) [middle of 4 runs]
same,AC50,[8],16.2 µM (active) [middle of 4 runs]
same,AC50,[9],8.18 µM (active) and 16.2 µM (active)
same,outcome,[9],inactive
same,AC50,[10],4.15 µM (active) [middle of 4 runs]
same,AC50,[11],11.1 µM (active) and 5.95 µM (active) and 16.8 µM (active)
same,outcome,[11],inactive
same,outcome,[12],inactive
same,AC50,[13],18.8 µM (active) and 18.4 µM (active)
same,outcome,[13],inactive
same,outcome,[14],inactive
same,outcome,[15],inactive
same,AC50,[16],11.1 µM (active) and 8.78 µM (active)
same,outcome,[16],inactive
O=NN(c1ccccc1)c1ccccc1,outcome,[17],inactive
same,outcome,[1],inactive
same,outcome,[2],inactive
same,outcome,[3],inactive
same,outcome,[4],inactive
same,outcome,[5],inactive
same,outcome,[6],inactive
same,outcome,[7],inactive
same,outcome,[8],inactive
same,outcome,[9],inactive
same,AC50,[10],27.8 µM (active)
same,outcome,[11],inactive
same,outcome,[18],inactive
same,outcome,[12],inactive
same,outcome,[13],inactive
same,outcome,[14],inactive
same,outcome,[15],inactive
same,outcome,[16],inactive
O=S(=O)(O)C(F)(F)C(F)(F)C(F)(F)C(F)(F)C(F)(F)C(F)(F)F,outcome,[17],inactive
same,outcome,[1],inactive
same,outcome,[2],inactive
same,outcome,[3],inactive
same,outcome,[4],inactive
same,outcome,[5],inactive
same,outcome,[6],inactive
same,outcome,[7],inactive
same,outcome,[8],inactive
same,outcome,[9],inactive
same,AC50,[10],51.4 µM (active) [middle of 4 runs]
same,AC50,[11],97.7 µM (active) [middle of 4 runs]
same,outcome,[18],inactive
same,outcome,[12],inactive
same,outcome,[13],inactive
same,outcome,[19],inactive
same,outcome,[14],inactive
same,outcome,[15],inactive
same,outcome,[16],inactive
